# Measured values taken from publication PMC7862700, “An all-to-all approach to the identification of sequence-specific readers for epigenetic DNA modifications on cytosine”.
# Key:
# Test in all cases: DAPPL (digital affinity profiling via proximity ligation, sequencing); 10 mM Tris-HCl pH 7.5, 50 mM NaCl, 1 mM DTT, 4% glycerol, room temperature, 30 min; GST-TFs on glutathione beads, 16-mer random dsDNA library, 0.1% formaldehyde crosslink after washing; high values mean tight binding
# [1] = biological target: T1, FLI1 (Homo sapiens, UniProt Q01543 1-452); details: protein: recombinant; tags: N-terminal GST; dsDNA, one strand shown
# T1 sequence: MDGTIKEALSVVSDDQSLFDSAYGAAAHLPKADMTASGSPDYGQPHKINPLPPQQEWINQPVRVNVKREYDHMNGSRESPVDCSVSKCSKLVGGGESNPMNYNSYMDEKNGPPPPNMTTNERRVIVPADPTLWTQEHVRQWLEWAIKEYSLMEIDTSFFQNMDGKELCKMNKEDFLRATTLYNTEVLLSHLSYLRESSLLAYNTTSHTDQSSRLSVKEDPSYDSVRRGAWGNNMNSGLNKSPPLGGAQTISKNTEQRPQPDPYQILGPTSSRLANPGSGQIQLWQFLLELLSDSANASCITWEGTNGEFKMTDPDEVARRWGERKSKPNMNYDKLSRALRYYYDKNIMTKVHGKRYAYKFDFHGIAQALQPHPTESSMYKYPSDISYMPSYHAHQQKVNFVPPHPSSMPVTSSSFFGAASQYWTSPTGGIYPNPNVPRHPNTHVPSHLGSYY
# Method in brief: (§1)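 Human transcription factors carrying a GST fusion were produced in yeast, bound to glutathione beads, tagged with DNA barcodes and pooled together with a tag-only sample. Each pool was held with 200 nmole of a random double-stranded 16-mer DNA library in Tris/NaCl/DTT/glycerol buffer for 30 min at room temperature, then washed, crosslinked in 0.1% formaldehyde, proximity-ligated with BsaI/T4 ligase (1 h, 37 °C), PCR-amplified and sequenced on an Illumina NextSeq500. Binding signal is the read frequency of each hexamer for a given factor divided by its frequency in the tag-only sample.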
# [2] = biological target: T2, ELK1 (Homo sapiens, UniProt P19419 1-428); details: protein: recombinant; tags: N-terminal GST; dsDNA, one strand shown
# T2 sequence: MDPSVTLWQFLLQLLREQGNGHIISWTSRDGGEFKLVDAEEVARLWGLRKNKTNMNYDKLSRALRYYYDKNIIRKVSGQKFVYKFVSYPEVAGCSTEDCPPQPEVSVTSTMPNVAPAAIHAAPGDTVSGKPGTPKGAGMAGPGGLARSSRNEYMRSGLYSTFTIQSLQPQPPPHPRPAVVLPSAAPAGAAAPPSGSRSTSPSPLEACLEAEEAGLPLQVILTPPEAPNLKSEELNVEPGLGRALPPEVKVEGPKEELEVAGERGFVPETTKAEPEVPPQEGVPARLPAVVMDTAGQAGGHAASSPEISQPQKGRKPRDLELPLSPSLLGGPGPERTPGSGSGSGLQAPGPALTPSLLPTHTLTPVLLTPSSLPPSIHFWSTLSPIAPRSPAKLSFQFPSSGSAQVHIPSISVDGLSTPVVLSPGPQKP
# Method in brief: as §1
# [3] = biological target: T3, GABPA (Homo sapiens, UniProt Q06546 1-454); details: protein: recombinant; tags: N-terminal GST; dsDNA, one strand shown
# T3 sequence: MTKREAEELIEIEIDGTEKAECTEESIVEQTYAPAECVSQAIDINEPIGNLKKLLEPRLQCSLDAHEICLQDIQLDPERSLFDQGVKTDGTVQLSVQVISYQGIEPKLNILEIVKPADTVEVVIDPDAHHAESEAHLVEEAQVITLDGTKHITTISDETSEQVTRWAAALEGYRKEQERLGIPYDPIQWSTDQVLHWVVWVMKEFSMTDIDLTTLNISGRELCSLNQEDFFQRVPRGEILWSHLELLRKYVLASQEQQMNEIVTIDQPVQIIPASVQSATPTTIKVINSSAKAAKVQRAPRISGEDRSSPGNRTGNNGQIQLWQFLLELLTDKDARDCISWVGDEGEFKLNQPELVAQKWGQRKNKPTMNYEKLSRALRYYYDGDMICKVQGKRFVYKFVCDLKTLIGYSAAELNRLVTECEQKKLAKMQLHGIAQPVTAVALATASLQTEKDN
# Method in brief: as §1
# [4] = biological target: T4, ERG (Homo sapiens, UniProt P11308 1-479); details: protein: recombinant; tags: N-terminal GST; dsDNA, one strand shown
# T4 sequence: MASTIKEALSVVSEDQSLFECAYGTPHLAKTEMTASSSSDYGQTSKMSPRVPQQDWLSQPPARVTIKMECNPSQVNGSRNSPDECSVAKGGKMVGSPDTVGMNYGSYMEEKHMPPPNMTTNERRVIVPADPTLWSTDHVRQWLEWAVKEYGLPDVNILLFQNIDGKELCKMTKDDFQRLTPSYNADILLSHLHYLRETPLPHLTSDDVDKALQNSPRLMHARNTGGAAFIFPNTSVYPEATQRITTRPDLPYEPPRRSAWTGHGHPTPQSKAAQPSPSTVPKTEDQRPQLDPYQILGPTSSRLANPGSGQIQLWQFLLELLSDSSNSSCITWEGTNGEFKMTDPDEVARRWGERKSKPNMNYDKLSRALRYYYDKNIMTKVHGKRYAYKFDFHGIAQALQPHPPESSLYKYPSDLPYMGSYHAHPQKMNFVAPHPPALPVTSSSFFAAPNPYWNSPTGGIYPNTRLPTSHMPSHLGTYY
# Method in brief: as §1
# [5] = biological target: ELF1 (Homo sapiens, UniProt P32519 1-619); details: protein: recombinant; tags: N-terminal GST; dsDNA, one strand shown
# Chain of ELF1 (P32519 whole entry): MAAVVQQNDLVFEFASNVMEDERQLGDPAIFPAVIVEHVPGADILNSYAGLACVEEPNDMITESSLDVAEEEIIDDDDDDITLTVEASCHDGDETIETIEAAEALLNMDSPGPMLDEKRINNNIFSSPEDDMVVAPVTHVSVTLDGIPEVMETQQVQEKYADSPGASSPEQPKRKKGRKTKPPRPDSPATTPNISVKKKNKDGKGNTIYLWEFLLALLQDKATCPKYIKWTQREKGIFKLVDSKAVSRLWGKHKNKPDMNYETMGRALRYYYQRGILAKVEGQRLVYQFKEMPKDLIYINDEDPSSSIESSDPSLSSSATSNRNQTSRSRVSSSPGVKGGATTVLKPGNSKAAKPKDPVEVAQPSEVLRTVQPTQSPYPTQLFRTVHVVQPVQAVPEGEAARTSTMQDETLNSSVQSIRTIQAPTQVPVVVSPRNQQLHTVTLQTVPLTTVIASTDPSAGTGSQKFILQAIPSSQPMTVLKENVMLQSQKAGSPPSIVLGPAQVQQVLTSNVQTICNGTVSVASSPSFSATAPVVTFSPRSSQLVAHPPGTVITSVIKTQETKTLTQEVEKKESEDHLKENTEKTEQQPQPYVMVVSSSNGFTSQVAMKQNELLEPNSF
# Method in brief: as §1
# [6] = biological target: T5, EHF (Homo sapiens, UniProt Q9NZC4 1-300); details: protein: recombinant; tags: N-terminal GST; dsDNA, one strand shown
# T5 sequence: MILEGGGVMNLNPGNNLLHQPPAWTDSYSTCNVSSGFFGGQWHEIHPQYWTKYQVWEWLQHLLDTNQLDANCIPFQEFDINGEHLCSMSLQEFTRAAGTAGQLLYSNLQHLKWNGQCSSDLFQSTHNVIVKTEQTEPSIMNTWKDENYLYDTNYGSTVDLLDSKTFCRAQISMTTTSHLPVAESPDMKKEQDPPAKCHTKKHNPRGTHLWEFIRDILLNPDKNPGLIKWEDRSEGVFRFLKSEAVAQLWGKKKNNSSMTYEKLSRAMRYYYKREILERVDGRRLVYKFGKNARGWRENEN
# Method in brief: as §1
# [7] = biological target: SPI1 (Homo sapiens, UniProt P17947 1-270); details: protein: recombinant; tags: N-terminal GST; dsDNA, one strand shown
# Method in brief: as §1
# [8] = biological target: SPIB (Homo sapiens, UniProt Q01892 1-262); details: protein: recombinant; tags: N-terminal GST; dsDNA, one strand shown
# Chain of SPIB (Q01892 whole entry): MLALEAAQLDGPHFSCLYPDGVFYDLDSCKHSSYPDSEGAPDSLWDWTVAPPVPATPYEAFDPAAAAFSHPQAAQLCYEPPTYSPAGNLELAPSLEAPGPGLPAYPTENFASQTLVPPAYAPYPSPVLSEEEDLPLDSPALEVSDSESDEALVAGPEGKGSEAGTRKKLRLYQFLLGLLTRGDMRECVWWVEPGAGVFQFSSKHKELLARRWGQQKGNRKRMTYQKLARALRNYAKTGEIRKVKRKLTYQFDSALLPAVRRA
# Method in brief: as §1
# [9] = biological target: T6, ELK3 (Homo sapiens, UniProt P41970 1-407); details: protein: recombinant; tags: N-terminal GST; dsDNA, one strand shown
# T6 sequence: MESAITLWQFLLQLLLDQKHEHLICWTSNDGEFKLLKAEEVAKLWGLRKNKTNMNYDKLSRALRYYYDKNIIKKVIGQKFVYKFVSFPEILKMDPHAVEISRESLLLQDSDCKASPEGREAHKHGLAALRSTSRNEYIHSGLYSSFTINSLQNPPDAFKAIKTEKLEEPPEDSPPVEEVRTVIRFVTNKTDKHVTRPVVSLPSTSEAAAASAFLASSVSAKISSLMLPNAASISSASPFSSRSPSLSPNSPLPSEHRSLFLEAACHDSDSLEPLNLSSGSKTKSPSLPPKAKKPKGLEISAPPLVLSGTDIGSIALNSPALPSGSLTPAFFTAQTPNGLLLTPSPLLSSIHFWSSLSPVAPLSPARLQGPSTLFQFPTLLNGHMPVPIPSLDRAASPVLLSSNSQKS
# Method in brief: as §1
# [10] = biological target: T7, FEV (Homo sapiens, UniProt Q99581 1-238); details: protein: recombinant; tags: N-terminal GST; dsDNA, one strand shown
# T7 sequence: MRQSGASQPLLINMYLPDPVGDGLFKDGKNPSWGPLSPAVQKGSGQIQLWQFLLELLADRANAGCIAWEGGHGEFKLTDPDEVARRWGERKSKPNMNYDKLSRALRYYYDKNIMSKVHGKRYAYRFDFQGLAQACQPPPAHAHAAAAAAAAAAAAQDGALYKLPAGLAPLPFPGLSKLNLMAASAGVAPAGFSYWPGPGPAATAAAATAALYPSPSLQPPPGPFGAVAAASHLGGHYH
# Method in brief: as §1
# [11] = biological target: ETV5 (Homo sapiens, UniProt P41161 1-510); details: protein: recombinant; tags: N-terminal GST; dsDNA, one strand shown
# Chain of ETV5 (P41161 whole entry): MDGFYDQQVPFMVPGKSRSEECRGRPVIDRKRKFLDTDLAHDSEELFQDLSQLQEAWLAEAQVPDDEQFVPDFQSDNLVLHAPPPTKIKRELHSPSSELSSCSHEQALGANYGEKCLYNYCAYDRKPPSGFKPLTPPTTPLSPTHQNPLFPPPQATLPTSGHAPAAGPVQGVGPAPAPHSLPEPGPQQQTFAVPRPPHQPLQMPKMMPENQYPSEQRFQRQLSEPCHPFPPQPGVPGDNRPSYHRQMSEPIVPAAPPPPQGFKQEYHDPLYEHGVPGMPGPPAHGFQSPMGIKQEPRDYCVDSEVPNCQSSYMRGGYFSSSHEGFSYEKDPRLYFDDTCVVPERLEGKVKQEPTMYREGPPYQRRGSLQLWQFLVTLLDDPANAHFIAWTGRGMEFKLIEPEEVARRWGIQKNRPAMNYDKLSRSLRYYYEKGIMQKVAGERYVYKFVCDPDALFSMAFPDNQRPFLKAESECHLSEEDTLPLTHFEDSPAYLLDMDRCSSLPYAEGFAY
# Method in brief: as §1
# [12] = biological target: HSF1 (Homo sapiens, UniProt Q00613 1-529); details: protein: recombinant; tags: N-terminal GST; chain copies: 3; dsDNA, one strand shown
# Chain of HSF1 (Q00613 whole entry): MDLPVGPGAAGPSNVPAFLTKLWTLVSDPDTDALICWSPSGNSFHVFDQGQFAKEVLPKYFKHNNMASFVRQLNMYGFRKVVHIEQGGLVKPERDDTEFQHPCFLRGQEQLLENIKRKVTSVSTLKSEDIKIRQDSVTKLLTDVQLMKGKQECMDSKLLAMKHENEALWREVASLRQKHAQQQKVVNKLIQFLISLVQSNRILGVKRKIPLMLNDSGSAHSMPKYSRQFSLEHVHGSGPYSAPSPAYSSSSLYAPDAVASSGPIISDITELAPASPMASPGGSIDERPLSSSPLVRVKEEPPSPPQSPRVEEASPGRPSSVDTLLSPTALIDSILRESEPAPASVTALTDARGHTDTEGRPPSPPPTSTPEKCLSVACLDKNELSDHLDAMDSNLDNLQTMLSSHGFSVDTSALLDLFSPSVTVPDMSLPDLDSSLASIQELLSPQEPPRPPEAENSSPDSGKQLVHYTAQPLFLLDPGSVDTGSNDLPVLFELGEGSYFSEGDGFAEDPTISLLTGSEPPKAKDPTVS
# Method in brief: as §1
# [13] = biological target: T8, SPIC (Homo sapiens, UniProt Q8N5J4 1-248); details: protein: recombinant; tags: N-terminal GST; dsDNA, one strand shown
# T8 sequence: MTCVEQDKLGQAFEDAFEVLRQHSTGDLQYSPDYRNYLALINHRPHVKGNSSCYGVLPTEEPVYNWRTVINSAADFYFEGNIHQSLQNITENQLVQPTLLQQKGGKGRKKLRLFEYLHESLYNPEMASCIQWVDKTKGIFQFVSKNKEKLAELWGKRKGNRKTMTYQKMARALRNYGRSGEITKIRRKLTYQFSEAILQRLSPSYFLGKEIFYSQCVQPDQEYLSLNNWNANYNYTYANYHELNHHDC
# Method in brief: as §1
# [14] = biological target: ELF4 (Homo sapiens, UniProt Q99607 1-663); details: protein: recombinant; tags: N-terminal GST; dsDNA, one strand shown
# Chain of ELF4 (Q99607 whole entry): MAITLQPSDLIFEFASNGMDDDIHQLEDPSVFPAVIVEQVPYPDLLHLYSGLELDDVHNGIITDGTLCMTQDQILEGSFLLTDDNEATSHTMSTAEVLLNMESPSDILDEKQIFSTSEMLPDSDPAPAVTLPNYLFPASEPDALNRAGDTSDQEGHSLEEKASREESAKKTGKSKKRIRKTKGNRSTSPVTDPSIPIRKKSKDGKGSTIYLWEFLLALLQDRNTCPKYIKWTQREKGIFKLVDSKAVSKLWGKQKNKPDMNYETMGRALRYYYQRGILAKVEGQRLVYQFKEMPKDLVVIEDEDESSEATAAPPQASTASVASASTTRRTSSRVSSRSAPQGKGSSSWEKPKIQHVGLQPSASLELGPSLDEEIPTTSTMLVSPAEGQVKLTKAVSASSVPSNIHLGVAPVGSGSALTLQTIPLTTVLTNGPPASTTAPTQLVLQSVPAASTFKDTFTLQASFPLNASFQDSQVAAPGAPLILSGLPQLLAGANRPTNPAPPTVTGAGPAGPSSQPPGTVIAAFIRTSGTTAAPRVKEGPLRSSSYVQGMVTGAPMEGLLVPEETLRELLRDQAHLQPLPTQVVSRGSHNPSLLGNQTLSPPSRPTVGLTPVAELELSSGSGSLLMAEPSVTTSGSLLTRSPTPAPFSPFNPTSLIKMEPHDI
# Method in brief: as §1
# [15] = biological target: T9, ELK4 (Homo sapiens, UniProt P28324-2 1-405); details: protein: recombinant; tags: N-terminal GST; dsDNA, one strand shown
# T9 sequence: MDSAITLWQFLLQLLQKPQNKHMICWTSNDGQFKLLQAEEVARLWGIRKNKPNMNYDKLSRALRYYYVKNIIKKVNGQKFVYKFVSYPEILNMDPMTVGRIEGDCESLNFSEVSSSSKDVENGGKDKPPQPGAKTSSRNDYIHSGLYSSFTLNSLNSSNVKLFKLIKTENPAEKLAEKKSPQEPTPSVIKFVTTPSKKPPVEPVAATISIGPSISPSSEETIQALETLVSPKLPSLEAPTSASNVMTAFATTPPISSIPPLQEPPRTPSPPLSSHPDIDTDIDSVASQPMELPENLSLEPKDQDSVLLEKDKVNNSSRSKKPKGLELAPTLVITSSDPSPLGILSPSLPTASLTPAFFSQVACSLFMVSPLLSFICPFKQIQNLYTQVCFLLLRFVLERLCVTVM
# Method in brief: as §1
# [16] = biological target: T10, ETV2 (Homo sapiens, UniProt O00321 1-342); details: protein: recombinant; tags: N-terminal GST; dsDNA, one strand shown
# T10 sequence: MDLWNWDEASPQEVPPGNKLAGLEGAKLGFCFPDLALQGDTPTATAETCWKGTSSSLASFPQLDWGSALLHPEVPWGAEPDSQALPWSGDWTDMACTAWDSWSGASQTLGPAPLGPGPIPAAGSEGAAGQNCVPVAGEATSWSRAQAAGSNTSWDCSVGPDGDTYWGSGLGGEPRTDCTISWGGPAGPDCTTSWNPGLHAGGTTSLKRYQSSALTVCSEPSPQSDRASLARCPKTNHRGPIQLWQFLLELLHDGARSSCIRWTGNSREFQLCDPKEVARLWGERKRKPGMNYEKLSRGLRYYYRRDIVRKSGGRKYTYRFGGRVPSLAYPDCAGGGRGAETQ
# Method in brief: as §1
# [17] = biological target: T11, ELF3 (Homo sapiens, UniProt P78545 1-371); details: protein: recombinant; tags: N-terminal GST; dsDNA, one strand shown
# T11 sequence: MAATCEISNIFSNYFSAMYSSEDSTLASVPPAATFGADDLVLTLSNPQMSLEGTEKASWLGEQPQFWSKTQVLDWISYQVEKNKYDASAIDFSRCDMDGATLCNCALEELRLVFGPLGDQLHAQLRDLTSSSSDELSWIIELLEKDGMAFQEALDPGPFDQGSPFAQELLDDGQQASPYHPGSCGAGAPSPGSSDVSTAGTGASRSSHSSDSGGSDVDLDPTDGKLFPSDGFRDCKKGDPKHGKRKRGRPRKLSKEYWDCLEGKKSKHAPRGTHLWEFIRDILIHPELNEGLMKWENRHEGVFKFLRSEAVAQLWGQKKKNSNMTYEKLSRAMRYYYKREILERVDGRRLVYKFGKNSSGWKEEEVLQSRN
# Method in brief: as §1
# [18] = biological target: CRX (Homo sapiens, UniProt O43186 1-299); details: protein: recombinant; tags: N-terminal GST; dsDNA, one strand shown
# Chain of CRX (O43186 whole entry): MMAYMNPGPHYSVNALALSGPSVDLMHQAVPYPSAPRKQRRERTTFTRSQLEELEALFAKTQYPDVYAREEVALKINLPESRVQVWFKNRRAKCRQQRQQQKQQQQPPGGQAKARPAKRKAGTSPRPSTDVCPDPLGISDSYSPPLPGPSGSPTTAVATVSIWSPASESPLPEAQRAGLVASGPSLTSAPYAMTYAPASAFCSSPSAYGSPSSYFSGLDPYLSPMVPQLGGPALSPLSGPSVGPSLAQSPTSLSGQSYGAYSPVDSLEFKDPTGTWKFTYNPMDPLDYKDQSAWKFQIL
# Method in brief: as §1
# [19] = biological target: ETV1 (Homo sapiens, UniProt P50549 1-477); details: protein: recombinant; tags: N-terminal GST; dsDNA, one strand shown
# Chain of ETV1 (P50549 whole entry): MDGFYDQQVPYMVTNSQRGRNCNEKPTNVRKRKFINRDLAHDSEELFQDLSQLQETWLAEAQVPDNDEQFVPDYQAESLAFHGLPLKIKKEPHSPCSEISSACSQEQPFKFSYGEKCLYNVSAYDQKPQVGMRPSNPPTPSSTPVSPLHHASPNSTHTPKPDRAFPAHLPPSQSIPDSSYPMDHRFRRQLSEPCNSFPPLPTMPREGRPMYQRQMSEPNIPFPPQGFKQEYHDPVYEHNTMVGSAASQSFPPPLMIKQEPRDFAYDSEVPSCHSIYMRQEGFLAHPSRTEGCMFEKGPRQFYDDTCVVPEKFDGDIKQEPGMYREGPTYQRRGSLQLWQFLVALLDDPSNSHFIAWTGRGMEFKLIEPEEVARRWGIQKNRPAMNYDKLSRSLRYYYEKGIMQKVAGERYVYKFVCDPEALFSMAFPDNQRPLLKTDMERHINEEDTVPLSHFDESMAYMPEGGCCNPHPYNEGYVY
# Method in brief: as §1
sequence,measurement,setting,value
ACGGAT,binding signal,[1],"1.27 fold enrichment (6-mer frequency, TF over GST control)"
same,binding signal,[2],"1.21 fold enrichment (6-mer frequency, TF over GST control)"
same,binding signal,[3],"1.21 fold enrichment (6-mer frequency, TF over GST control)"
same,binding signal,[4],"1.37 fold enrichment (6-mer frequency, TF over GST control)"
same,binding signal,[5],"1.22 fold enrichment (6-mer frequency, TF over GST control)"
same,binding signal,[6],"1.3 fold enrichment (6-mer frequency, TF over GST control)"
same,binding signal,[7],"1.2 fold enrichment (6-mer frequency, TF over GST control)"
same,binding signal,[8],"1.19 fold enrichment (6-mer frequency, TF over GST control)"
same,binding signal,[9],"1.29 fold enrichment (6-mer frequency, TF over GST control)"
same,binding signal,[10],"1.54 fold enrichment (6-mer frequency, TF over GST control)"
same,binding signal,[11],"1.32 fold enrichment (6-mer frequency, TF over GST control)"
same,binding signal,[12],"1.18 fold enrichment (6-mer frequency, TF over GST control)"
same,binding signal,[13],"1.38 fold enrichment (6-mer frequency, TF over GST control)"
same,binding signal,[14],"1.19 fold enrichment (6-mer frequency, TF over GST control)"
same,binding signal,[15],"1.12 fold enrichment (6-mer frequency, TF over GST control)"
same,binding signal,[16],"1.2 fold enrichment (6-mer frequency, TF over GST control)"
same,binding signal,[17],"1.3 fold enrichment (6-mer frequency, TF over GST control)"
same,binding signal,[18],"1.61 fold enrichment (6-mer frequency, TF over GST control)"
same,binding signal,[19],"1.23 fold enrichment (6-mer frequency, TF over GST control)"
